The panel holds about 83,000 compounds, 20% with a hit somewhere; the sample as a whole holds those more often.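 Compound tested at a single concentration for 48 hours in 96-well plates; a percent growth value below 10 was scored as active.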 Values without a mark were called inactive. Active and inactive are the calls of the source.

This experiment concerns SR leukemia. As to the kind of experiment: NCI-60 one-dose screen, 48 h (100 = growth as untreated, 0 = no growth, -100 = all killed). The following applies: 10 µM unless noted. Here is the method: Growth inhibition of the SR human tumor cell line is measured as a screen for anti-cancer activity. Cells are grown in 96 well plates and exposed to the test compound for 48 hours. Compounds are tested at a single concentration, which is 10^-5 M for most compounds. The reported endpoint is percent growth (GI% or GIPRCNT), where numbers from 0 - 100% represent growth inhibition, and numbers from -100% - 0 represent cell death. For example, a value of 40 represents 60% growth inhibition. A value of 0 means no net growth occurred over the course of the experiment. A value of -40 indicates 40% of cells at the beginning of the experiment died by the end of the experiment. A value of -100 means all cells are dead at the end of the experiment.
NCI-60 Human Tumor Cell Lines Screen was performed using the standard one-dose NCI protocol, which is described in more detail at https://dtp.cancer.gov/discovery_development/nci-60/default.htm.
Compounds with GIPRCNT values below 10 were considered active. Activity score was based on GIPRCNT using the following formula: […]
Score is 0 for GIPRCNT values of 100 or above, 50 for GIPRCNT values of 0, and 100 for GIPRCNT values of -100.
With `O=S(=O)(NCCCNc1nccc(-c2c(-c3cccc(O)c3)nc3occn23)n1)c1ccc(Cl)cc1`, the growth was 87.1%.

For the compound `COc1ccc(NC(N)=NCCCOc2ccc(F)cc2)cc1`, the growth is 93.6%.

Take `O=C(/C=C/c1ccc(Cl)cc1)c1ccc(NC(=O)N2CCN(c3cc4c(cc3F)c(=O)c(C(=O)O)cn4C3CC3)CC2)cc1`: the growth is 22%.

For the compound `CN(C)CC(O)c1ccc(/C=C/c2ccc(Cl)cc2)cc1` (stereo not given), the growth is -38.8% (active).

`COc1cccc(C(=O)NNc2nc(Cl)nc(N3CCN(C(c4ccccc4)c4ccccc4)CC3)n2)c1`: the growth is -23.8% (active).

As for `CCCCCCNC(=O)Oc1ccc(/C(=C(\C)c2ccccc2)c2ccc(OCCN3CCCCC3)cc2)cc1`, the growth is -8.47% (active).

`Cn1ccnc1C(=O)/C=C/c1ccc(CC(=O)Nc2ccc(F)cc2)cc1`: the growth is 14.4%.

Turning to `COc1ccc(/C=C2\COc3ccc(-c4ccccc4)cc3C2=O)c(OC)c1`, the growth is 69.1%.

For `CCCCCCCCO/N=C\c1c2c(O)c3c(O)c(C)c4c(c3c1O)C(=O)C(C)(O/C=C\C(OC)C(C)C(OC(C)=O)C(C)C(O)C(C)C(O)C(C)/C=C\C=C(\C)C(=O)N2)O4` (stereo not given), the growth was 6.26% (active).

In the case of `CCOC(=O)C1=C(C)NC(SCc2cc(=O)oc3ccc(F)cc23)=N[C@@H]1c1cccc2ccccc12`, the growth was 83.5%.

For `CCOC(=O)c1nc2c3ccccc3ccn2c1C(=O)OCC`, the growth was 103%.

On to `Fc1ccc(-c2cn3c(nc4ccccc43)c(-c3ccccc3)n2)cc1`, for which the growth is 91.5%.

Consider `NC(=O)CSSCC(N)=O`, for which the growth was 85.2%.

In the case of `COc1ccc(C(=O)c2cc(C)c(OC)c(C)c2)c(OC)c1OC(=O)C(Cl)Cl`, the growth was 16%.

Regarding `Brc1ccc(Nc2csc(-c3ccccn3)n2)cc1`, the growth was 97.3%.

On to `CN(C)c1ccc(C2C(C#N)=C(/N=C/c3ccccc3)Oc3c2ccc2ccccc32)cc1` (stereo not given), for which the growth is 17.7%.

Take `CC[C@]12C=CCN3CC[C@@]4(c5cc(NC(=O)CCC(=O)O[C@H]6CC[C@H]7[C@@H]8CCC9=CC(=O)CC[C@@H]9[C@H]8CC[C@]67C)c(OC)cc5N(C)[C@H]4[C@@](O)(C(=O)OC)[C@@H]1OC(C)=O)[C@@H]32`: the growth was 40%.

Take `COc1ccc(C/C(=C(\C)c2ccc(OCCN3CCCC3)cc2)c2ccc(OCCN3CCCC3)cc2)cc1`: the growth is -32.6% (active).

`CCCCOc1ccc(/C=N/Nc2cc(C)nc3ccc(Br)cc23)cc1`: the growth was -9.77% (active).

As for `COC(=O)C1=C(C(=O)ON)[C@@H]2C=C[C@@]1([C@@H](Cc1ccccc1)Nc1ccccc1)O2`, the growth is 8.17% (active).

For the compound `O=C(/C=C(O)/C=C/c1ccc(SC(F)(F)F)cc1)/C=C/c1ccc(SC(F)(F)F)cc1`, the growth is 40.8%.

Regarding `O=C(/C(=C\c1ccc([N+](=O)[O-])cc1)S(=O)Cc1ccc(Cl)cc1)c1ccc(Cl)cc1` (stereo not given), the growth is 15%.

For the compound `CCCC/C=N/NC(=S)NCc1ccccc1`, the growth was 95%.

As to `CCOc1ccc(/C=N/Nc2cc(C)nc3ccc(Br)cc23)cc1`, the growth is 2.09% (active).

With `O=C(C1CCC1)N1N=C(c2ccc(-n3ccc(C(F)(F)F)n3)cc2)CC1c1ccc[nH]1` (stereo not given), the growth is 81.9%.

Take `O=C(N/N=C/c1cc2ccccc2n2nnnc12)Nc1ccccc1`: the growth was 87.4%.

As for `CC1(C)CC[C@]2(C(=O)O)CC[C@]3(C)C(=CC[C@@H]4[C@@]5(C)Cc6c([nH]c7ccccc67)C(C)(C)[C@@H]5CC[C@]43C)[C@@H]2C1`, the growth was 41.3%.

On to `c1ccc(-c2cn3c(ccc4ccccc43)n2)cc1`, for which the growth is 20.9%.

For `Oc1ccc(C(c2ccc(O)cc2)c2ccc(Br)cn2)cc1`, the growth was 104%.

With `N#CC1C(C#N)C2c3ccccc3C=CN2C1C(=O)c1ccc(Br)cc1` (stereo not given), the growth is 99.9%.

For the compound `CCN(CC)c1ccc(C(=O)c2ccccc2)cc1`, the growth is 86.2%.

As to `COc1cc(/C=C\C(=O)O)ccc1OCc1ccccc1`, the growth is 97.7%.

Take `C[C@H]1[C@H](C)CC[C@]2(C(=O)Nc3ccc4ncccc4c3)CC[C@]3(C)C(=CC[C@@H]4[C@@]5(C)CCCNC(C)(C)[C@@H]5CC[C@]43C)[C@H]12`: the growth is -49.2% (active).

As for `Oc1ccc(OCCOc2ccc(O)cc2)cc1`, the growth was 45.7%.

As to `CCN(Cc1ccccc1)c1ccc(C=O)cc1`, the growth was 90.3%.

On to `CCN(CC)CC[n+]1cc2cc(OC)c(OC)cc2c2ccc3cc4c(cc3c21)OCO4`, for which the growth was -11.3% (active).

With `COc1ccc(-c2[nH][nH]c(=O)c2-c2nc3ccccc3s2)cc1`, the growth was 99.2%.

`C=C(C)[C@@H]1CC[C@]2(CN)CC[C@]3(C)[C@H](CC[C@@H]4[C@@]5(C)CCCNC(C)(C)[C@@H]5CC[C@]43C)[C@@H]12`: the growth is -38.7% (active).

For `O=C1Nc2cc(-c3cccc([N+](=O)[O-])c3)ccc2/C1=C/c1ccc[nH]1`, the growth was 11.3%.

For `O=[N+]([O-])CC(c1ccccc1)c1c[nH]c2ccccc12` (stereo not given), the growth was 20.2%.

Source of the values: PubChem BioAssay (NCI).
